In all, about 16,000 sequences were measured (“rpm ratio (pull-down/input)”: median about 0.94, highest 2% from about 1.7 on). This excerpt belongs to a sample that is enriched for the highest values.
Molecular target: T1, MBP-FoxP1dN (Mus musculus, UniProt P58462 326-579)
T1 sequence: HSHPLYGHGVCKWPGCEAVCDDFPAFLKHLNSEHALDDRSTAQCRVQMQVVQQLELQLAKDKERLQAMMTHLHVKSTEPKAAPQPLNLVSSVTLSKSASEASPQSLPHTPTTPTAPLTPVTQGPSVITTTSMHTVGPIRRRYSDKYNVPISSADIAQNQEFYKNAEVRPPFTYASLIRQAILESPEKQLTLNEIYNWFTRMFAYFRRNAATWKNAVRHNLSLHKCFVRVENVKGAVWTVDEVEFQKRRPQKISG
Assay: PD-seq (MBP pull-down with sequencing); 20 mM Tris-HCl pH 7.5, 100 mM NaCl, 1.5 mM MgCl2, 0.4 uM protein, 0.1 uM dsDNA library, 30 min, room temperature, amylose pull-down; high values mean tight binding
Settings: protein: recombinant; tags: His6-MBP; chain copies: 2; dsDNA, one strand shown
How it was run: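 Protein and DNA were mixed at 0.4 µM and 0.1 µM and held for 30 min at room temperature in Tris pH 7.5 buffer with NaCl and MgCl2; the protein was a His6-MBP-tagged, N-terminally truncated mouse FoxP3 or FoxP1 fragment from E. coli, and the DNA a Klenow-filled double-stranded degenerate library. Amylose resin captured the complexes, which were washed three times. Binding is read as reads-per-million enrichment of pull-down versus input after Illumina sequencing, with replicates pooled.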

| Sequence | binding signal |
| --- | --- |
| GATGATTGTTCTCCCAGCTGATGAATTCATATTTTCGAGTAAACAAATTTTCCTAATCTTTCTGTTCAAGCGCCATCTAC | 1.74 RPM ratio (pull-down/input) |
| GATGATTGTTCTCCCAGCTGATGAATTCCACCACTCGAGTAAACAAATTTTCCTAATCTTTCTGTTCAAGCGCCATCTAC | 0.844 RPM ratio (pull-down/input) |
| GATGATTGTTCTCCCAGCTGATGAATTTTACTAATCGAGTAAACAAATTTTCCTAATCTTTCTGTTCAAGCGCCATCTAC | 1.14 RPM ratio (pull-down/input) |
| GATGATTGTTCTCCCAGCTGATGAATTTGCTTCTTCGAGTAAACAAATTTTCCTAATCTTTCTGTTCAAGCGCCATCTAC | 1.02 RPM ratio (pull-down/input) |
| GATGATTGTTCTCCCAGCTGATGAATTTATGTTGTCGAGTAAACAAATTTTCCTAATCTTTCTGTTCAAGCGCCATCTAC | 2.86 RPM ratio (pull-down/input) |
| GATGATTGTTCTCCCAGCTGATGAATTTTACTGGTCGAGTAAACAAATTTTCCTAATCTTTCTGTTCAAGCGCCATCTAC | 0.796 RPM ratio (pull-down/input) |
| GATGATTGTTCTCCCAGCTGATGAATTTGTTGATTCGAGTAAACAAATTTTCCTAATCTTTCTGTTCAAGCGCCATCTAC | 2.39 RPM ratio (pull-down/input) |
| GATGATTGTTCTCCCAGCTGATGAATTTTTTGGGTCGAGTAAACAAATTTTCCTAATCTTTCTGTTCAAGCGCCATCTAC | 0.836 RPM ratio (pull-down/input) |
| GATGATTGTTCTCCCAGCTGATGAATTATTGCTGTCGAGTAAACAAATTTTCCTAATCTTTCTGTTCAAGCGCCATCTAC | 1.67 RPM ratio (pull-down/input) |
| GATGATTGTTCTCCCAGCTGATGAATTGAGTATATCGAGTAAACAAATTTTCCTAATCTTTCTGTTCAAGCGCCATCTAC | 1.1 RPM ratio (pull-down/input) |
| GATGATTGTTCTCCCAGCTGATGAATTGATGATATCGAGTAAACAAATTTTCCTAATCTTTCTGTTCAAGCGCCATCTAC | 1.21 RPM ratio (pull-down/input) |
| GATGATTGTTCTCCCAGCTGATGAATTAAGGACATCGAGTAAACAAATTTTCCTAATCTTTCTGTTCAAGCGCCATCTAC | 1.06 RPM ratio (pull-down/input) |
| GATGATTGTTCTCCCAGCTGATGAATTATATCAATCGAGTAAACAAATTTTCCTAATCTTTCTGTTCAAGCGCCATCTAC | 1.16 RPM ratio (pull-down/input) |
| GATGATTGTTCTCCCAGCTGATGAATTGTTATAATCGAGTAAACAAATTTTCCTAATCTTTCTGTTCAAGCGCCATCTAC | 1.59 RPM ratio (pull-down/input) |
| GATGATTGTTCTCCCAGCTGATGAATTTCATCTATCGAGTAAACAAATTTTCCTAATCTTTCTGTTCAAGCGCCATCTAC | 0.877 RPM ratio (pull-down/input) |
| GATGATTGTTCTCCCAGCTGATGAATTGACTACATCGAGTAAACAAATTTTCCTAATCTTTCTGTTCAAGCGCCATCTAC | 1.22 RPM ratio (pull-down/input) |
| GATGATTGTTCTCCCAGCTGATGAATTAGTGTAATCGAGTAAACAAATTTTCCTAATCTTTCTGTTCAAGCGCCATCTAC | 1.54 RPM ratio (pull-down/input) |

| Sequence | binding signal |
| --- | --- |
| GATGATTGTTCTCCCAGCTGATGAATTCAACTCGTCGAGTAAACAAATTTTCCTAATCTTTCTGTTCAAGCGCCATCTAC | 0.869 RPM ratio (pull-down/input) |
| GATGATTGTTCTCCCAGCTGATGAATTCTTTATTTCGAGTAAACAAATTTTCCTAATCTTTCTGTTCAAGCGCCATCTAC | 1.03 RPM ratio (pull-down/input) |
| GATGATTGTTCTCCCAGCTGATGAATTGTTGCTTTCGAGTAAACAAATTTTCCTAATCTTTCTGTTCAAGCGCCATCTAC | 2.12 RPM ratio (pull-down/input) |
| GATGATTGTTCTCCCAGCTGATGAATTGAGGTCCTCGAGTAAACAAATTTTCCTAATCTTTCTGTTCAAGCGCCATCTAC | 0.772 RPM ratio (pull-down/input) |
| GATGATTGTTCTCCCAGCTGATGAATTCCTAAAATCGAGTAAACAAATTTTCCTAATCTTTCTGTTCAAGCGCCATCTAC | 0.966 RPM ratio (pull-down/input) |
| GATGATTGTTCTCCCAGCTGATGAATTTTATATTTCGAGTAAACAAATTTTCCTAATCTTTCTGTTCAAGCGCCATCTAC | 1.07 RPM ratio (pull-down/input) |
| GATGATTGTTCTCCCAGCTGATGAATTGGTGTTATCGAGTAAACAAATTTTCCTAATCTTTCTGTTCAAGCGCCATCTAC | 1.9 RPM ratio (pull-down/input) |
| GATGATTGTTCTCCCAGCTGATGAATTTGCTATTTCGAGTAAACAAATTTTCCTAATCTTTCTGTTCAAGCGCCATCTAC | 1.17 RPM ratio (pull-down/input) |
| GATGATTGTTCTCCCAGCTGATGAATTGTAATTGTCGAGTAAACAAATTTTCCTAATCTTTCTGTTCAAGCGCCATCTAC | 1.39 RPM ratio (pull-down/input) |
| GATGATTGTTCTCCCAGCTGATGAATTAGTGTTTTCGAGTAAACAAATTTTCCTAATCTTTCTGTTCAAGCGCCATCTAC | 2.42 RPM ratio (pull-down/input) |
| GATGATTGTTCTCCCAGCTGATGAATTTCAGGTATCGAGTAAACAAATTTTCCTAATCTTTCTGTTCAAGCGCCATCTAC | 0.919 RPM ratio (pull-down/input) |
| GATGATTGTTCTCCCAGCTGATGAATTTCACTGGTCGAGTAAACAAATTTTCCTAATCTTTCTGTTCAAGCGCCATCTAC | 0.806 RPM ratio (pull-down/input) |
| GATGATTGTTCTCCCAGCTGATGAATTGATATTATCGAGTAAACAAATTTTCCTAATCTTTCTGTTCAAGCGCCATCTAC | 1.92 RPM ratio (pull-down/input) |
| GATGATTGTTCTCCCAGCTGATGAATTTTCCCTCTCGAGTAAACAAATTTTCCTAATCTTTCTGTTCAAGCGCCATCTAC | 0.877 RPM ratio (pull-down/input) |
| GATGATTGTTCTCCCAGCTGATGAATTGCAGATGTCGAGTAAACAAATTTTCCTAATCTTTCTGTTCAAGCGCCATCTAC | 1.27 RPM ratio (pull-down/input) |
| GATGATTGTTCTCCCAGCTGATGAATTATTGTGTTCGAGTAAACAAATTTTCCTAATCTTTCTGTTCAAGCGCCATCTAC | 2.1 RPM ratio (pull-down/input) |

From paper PMC12820563, “FoxP3 forms a head-to-head dimer in vivo and stabilizes its multimerization on adjacent microsatellites”
